Reference: PubChem BioAssay (EPA / NIEHS)
Results filed as inconclusive are left out. Activity calls are given as the source filed them. Rule for the calls: active = hit-call score of the fitted dose curve at least 0.9, where 1 is the maximum; inconclusive = response in the unintended direction; inactive = score below 0.9.

Legend:
[1] = TOX21_p53_BLA_p2_viability: Viability Assessment in the Tox21 HCT-116 p53 Agonism Beta-lactamase Assay, Phase 2 (AID 2283591);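 note: compound exposure lasted 16 h at 37 °C; actives lower the ATP signal meaning cytotoxicity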
Summary of the method: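 HCT116 p53-bla cells, 4000/well, dosed after 5 h plating (217-fold dilution of DMSO stocks) and incubated 16 h at 37C. Viability taken as cellular ATP by CellTiter-Glo luminescence after 30 min RT; signal loss marks cytotoxicity.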

[2] = target: Cellular tumor antigen p53 (Homo sapiens) (UniProt P04637); assay: TOX21_p53_BLA_p2_ratio: Tox21 HCT-116 p53 Agonism Beta-lactamase Assay, Ratio, Phase 2 (AID 2283592)
Summary of the method: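 Cleaved-to-uncleaved substrate ratio (460 vs 530 nm) measured in HCT116 cells with an inducible beta-lactamase reporter linked to p53 activity. Compounds incubated 16 h at 37C before 2 h room-temperature CCF4-AM loading.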

[3] = TOX21_p53_BLA_p3_viability: Viability Assessment in the Tox21 HCT-116 p53 Agonism Beta-lactamase Assay, Phase 3 (AID 2283593);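 note: cells exposed to compound for 16 h before reading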
Summary of the method: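 HCT116 cells, 4000/well, dosed 5 h after plating by pin transfer (217-fold dilution from DMSO stock) and incubated 16 h at 37C, 5% CO2. Viability read as ATP luminescence with CellTiter-Glo after 30 min at room temperature.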

[4] = TOX21_p53_BLA_p4_viability: Viability Assessment in the Tox21 HCT-116 p53 Agonism Beta-lactamase Assay, Phase 4 (AID 2283597);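 note: hits lower the luminescence signal meaning cytotoxicity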
Summary of the method: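 Viability is taken as cellular ATP: after 16 h compound exposure of HCT116 cells and a 2 h room-temperature CCF4-AM substrate step, CellTiter-Glo reagent is added and luminescence is measured 30 min later.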

[5] = target: Cellular tumor antigen p53 (Homo sapiens) (UniProt P04637); assay: TOX21_p53_BLA_p5_ratio: Tox21 HCT-116 p53 Agonism Beta-lactamase Assay, Ratio, Phase 5 (AID 2283599)
Summary of the method: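 HCT-116 p53-bla cells (4000/well) plated 5 h, dosed with compound (217-fold DMSO dilution) for 16 h at 37 C; CCF4-AM substrate 2 h at room temperature. Activity is the 460/530 nm emission ratio (405 nm excitation), fitted in gain-of-signal direction versus DMSO.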

[6] = TOX21_p53_BLA_p5_viability: Viability Assessment in the Tox21 HCT-116 p53 Agonism Beta-lactamase Assay, Phase 5 (AID 2283600)
Summary of the method: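 Viability is taken from cellular ATP content, measured by luciferase luminescence in the same wells after the beta-lactamase ratio read. Cells are seeded at 4000 per well and exposed to DMSO-dissolved compounds, diluted 217-fold, for 16 h.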

[7] = target: Cellular tumor antigen p53 (Homo sapiens) (UniProt P04637); assay: TOX21_p53_BLA_p4_ratio: Tox21 HCT-116 p53 Agonism Beta-lactamase Assay, Ratio, Phase 4 (AID 2283601)
Summary of the method: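 HCT-116 p53 beta-lactamase reporter cells (4000/well) preincubated 5 h, then compound (217-fold dilution of DMSO stock) for 16 h at 37C. CCF4-AM substrate added 2 h at room temperature; 460/530 nm emission ratio fitted upward versus DMSO.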

Measured: outcome

Sequence of Cellular tumor antigen p53 (Homo sapiens) (P04637 whole entry, looked up): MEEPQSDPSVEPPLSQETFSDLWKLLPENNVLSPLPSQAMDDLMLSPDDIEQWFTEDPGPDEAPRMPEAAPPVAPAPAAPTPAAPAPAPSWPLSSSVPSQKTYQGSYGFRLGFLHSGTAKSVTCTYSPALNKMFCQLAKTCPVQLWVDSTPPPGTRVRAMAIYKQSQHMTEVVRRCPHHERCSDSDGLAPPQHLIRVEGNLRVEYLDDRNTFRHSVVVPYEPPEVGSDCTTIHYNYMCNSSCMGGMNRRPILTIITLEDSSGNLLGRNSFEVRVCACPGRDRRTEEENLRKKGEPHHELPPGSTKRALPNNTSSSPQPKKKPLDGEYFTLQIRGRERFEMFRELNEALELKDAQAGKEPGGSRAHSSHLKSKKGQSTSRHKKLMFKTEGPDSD

CC(C)OCC1CO1 (centres undefined)
not listed: [6] | [7]
inactive: all other assays above

O=P(O)(O)C(Sc1ccc(Cl)cc1)P(=O)(O)O
not listed: [7]
inactive: all other assays above

O=C(O)COc1ccc(C(=O)c2cccs2)c(Cl)c1Cl
inactive: all assays above

Clc1ccc2c(c1)CCc1cccnc1C2=C1CCNCC1
inactive: all assays above

NC(=S)NS(=O)(=O)c1ccc(N)cc1
not listed: [7]
inactive: all other assays above

CC(C)OC(=O)C(C)N(C(=O)c1ccccc1)c1ccc(F)c(Cl)c1 (centres undefined)
inactive: all assays above

O=C(CCN1CCN2CCCC2C1)N1c2ccccc2Sc2ccc(Cl)cc21 (centres undefined)
inactive: [1] | [2] | [3] | [4]

O=C1OC(=O)c2cc([N+](=O)[O-])ccc21
not listed: [6] | [7]
inactive: all other assays above

CC[N+]1(CC)CCC(=C(c2ccccc2)c2ccccc2)C1C (centres undefined)
not listed: [7]
inactive: all other assays above

OCC1O[C@@H](O[C@@H]2C(CO)OC(O)C(O)C2O)C(O)C(O)C1O (some centres undefined)
not listed: [7]
inactive: all other assays above

CCOC(=O)[C@H](CCc1ccccc1)N[C@@H](C)C(=O)N1CCC[C@H]1C(=O)O
not listed: [7]
inactive: all other assays above

CCCCCSCCCCC
not listed: [7]
inactive: all other assays above

CCCC[P+](C)(CCCC)CCCC
inactive: all assays above

Nc1nc(-c2ccccc2)c(Br)c(=O)[nH]1
inactive: all assays above

O=c1[nH]cnc2[nH]cc(CN3CCCCC3)c12
not listed: [7]
inactive: all other assays above

CCCCCC1Nc2cc(C(F)(F)F)c(S(N)(=O)=O)cc2S(=O)(=O)N1 (centres undefined)
not listed: [7]
inactive: all other assays above

O=C(CCCCC(=O)Nc1c(I)cc(I)c(C(=O)O)c1I)Nc1c(I)cc(I)c(C(=O)O)c1I
not listed: [6] | [7]
inactive: all other assays above

COc1cc(Br)c(C[N+]2(CCOCCC3CCC4CC3C4(C)C)CCOCC2)cc1OC (centres undefined)
not listed: [7]
inactive: all other assays above

CN(C)C/C=C(/c1ccc(Br)cc1)c1cccnc1
inactive: all assays above

C=CCCC
not listed: [7]
inactive: all other assays above

CCOc1ccc(N=C(C)Nc2ccc(OCC)cc2)cc1
not listed: [7]
inactive: all other assays above

CC(C)(COP(=O)(O)OP(=O)(O)OC[C@H]1O[C@@H](n2cnc3c(N)ncnc32)[C@H](O)[C@@H]1OP(=O)(O)O)C(O)C(=O)NCCC(=O)NCCS (some centres undefined)
not listed: [7]
inactive: all other assays above

O=C(CCCN1CCN(c2ccc(F)cc2)CC1)NC1c2ccccc2CSc2ccccc21 (centres undefined)
not listed: [7]
inactive: all other assays above

O=[N+]([O-])c1ccc(CCO)cc1
not listed: [6] | [7]
inactive: all other assays above

c1ccc(CNCCNCc2ccccc2)cc1
inactive: all assays above

Cc1c(O)c(=O)ccn1C
inactive: all assays above

Nc1cccc(S(=O)(=O)O)c1
inactive: all assays above

CCCCCCCCCCCC(=O)OC[C@@H](O)[C@H]1OC[C@H](OCCO)[C@H]1OCCO
inactive: all assays above

On1nnc2ccccc21
inactive: all assays above
